We go through 40 compounds from PubChem BioAssay (Tox21).

Records with an inconclusive call do not appear. Values without a mark were called inactive. Calls of active or inactive are those of the source. Calls come from the whole dose curve.
% is set by controls: 0 for no effect and ±100 for the full control effect; potency is the fitted concentration of half-maximal effect.

This experiment is described as follows: p53 small molecule agonists, cell-based qHTS assay with rat liver microsomes: qHTS cell viability counter screen (AID 1963580). Note: nearly all actives have a fitted effect of over 45% in size. As to conditions: p53RE-bla HCT-116 + rat microsomes, ATP viability, 16 h; series mostly up to 66 µM; activity change, negative = cytotoxicity: at the top concentration. From the text: National Center for Advancing Translational Sciences [NCATS]
Division of Preclinical Innovation [DPI]
U.S. Environmental Protection Agency [EPA]
National Institutes of Environmental Health Sciences [NIEHS]
National Toxicology Program [NTP]
U.S. Food and Drug Administration [FDA]
p53, a tumor suppressor protein, is activated following cellular insult, including DNA damage and other cellular stresses. The activation of p53 regulates cell fate by inducing DNA repair, cell cycle arrest, apoptosis, or cellular senescence. The activation of p53, therefore, is a good indicator of DNA damage and other cellular stresses. The CellSensor p53RE-bla HCT-116 cell line contains a stably integrated beta-lactamase reporter gene under control of the p53 response elements. The activation of the reporter gene under culture conditions can be detected by fluorescence intensity. This cell line was used to screen the Tox21 10K compound library in the condition of presence of rat liver microsomes and to identify agonists that activate the p53 signaling pathway after in vitro metabolic activation (Ooka et al., Archive of Toxicology 96:1975-1987, 2022). The cytotoxicity of the Tox21 compound library against the p53 RE-bla HCT-116 cell line was tested in parallel by measuring the intra cellular ATP content in the same wells.
Tox21 Assay Protocol Summary:
The p53RE-bla cells were dispensed at 4,000cells/3ul/well in 1536-well black-clear bottom plates. After the assay plates were incubated at 37 C, 5% CO2 incubator for 5 hours, 23 nL of compounds dissolved in DMSO, positive controls or DMSO only was transferred to the assay plate. Following compound addition, 3 uL of rat liver microsomes (Molecular Toxicology, Boone, NC) at final concentration of 0.5 mg/mL and 1uL of B-Nicotinamide adenine dinucleotide 2'-phosphate (NADPH) at final concentration of 0.5 mg/mL were transferred to the assay plate. The plates were incubated at 37 C for 16 hours. 1 uL of LiveBLAzer detection mixture was added to each well and the plates were incubated at room temperature in the dark for 2 h. Fluorescence intensity at 460 and 530 nm emission and 405 nm excitation were measured by an Envision plate reader. For cell viability readout that measures cytotoxicity, 4 ul/well of CellTiter-Glo reagent was added into the assay plates using a Flying Reagent Dispenser. After 30 min incubation at room temperature, the luminescence intensity in the plates was measured using a ViewLux plate reader.
A general note: qHTS replaces the single test concentration by a dilution series.
With `CCCCCCCCCCCC[N+](C)(C)CCCCCCCCCCCC`, the Potency is 40.8 µM (active). Regarding `CC(=O)Oc1cc2c(s1)CCN(C(C(=O)C1CC1)c1ccccc1F)C2` (stereo not given), the “activity change, negative = cytotoxicity” value was -0.74% [at 30.3 µM].

For `CCCC(=O)OCOC(=O)C1=C(C)NC(C)=C(C(=O)OC)C1c1cccc(Cl)c1Cl` (stereo not given), the “activity change, negative = cytotoxicity” value was 8.62% [at 30.3 µM]. Regarding `CCCCCCCCC(C)=O`, the “activity change, negative = cytotoxicity” value is -5.3%.

On to `Clc1ccc(C(Cn2ccnc2)OCc2c(Cl)cccc2Cl)c(Cl)c1` (stereo not given), for which the “activity change, negative = cytotoxicity” value is -1.02% [at 30.3 µM]. For `CC(C)(C)c1cc(CCC(=O)OCCSCCOC(=O)CCc2cc(C(C)(C)C)c(O)c(C(C)(C)C)c2)cc(C(C)(C)C)c1O`, the “activity change, negative = cytotoxicity” value was 3.27% [at 30.3 µM]. Consider `C=C(C)C(=O)OCCCC`, for which the “activity change, negative = cytotoxicity” value was -1.49%. Consider `CCN(CC)CCc1nc(-c2ccccc2)no1`, for which the “activity change, negative = cytotoxicity” value was 2.54% [at 30.3 µM]. As for `O=C1c2ccccc2S(=O)(=O)N1CCCCN1CCN(c2ncccn2)CC1`, the “activity change, negative = cytotoxicity” value is 1.76% [at 30.3 µM]. On to `O=C(Nc1ccc([N+](=O)[O-])cc1)Nc1ccc([N+](=O)[O-])cc1`, for which the “activity change, negative = cytotoxicity” value was -4.77% [at 30.3 µM]. As to `CN1CCN(C2=Nc3cc(F)ccc3Cc3ccccc32)CC1`, the “activity change, negative = cytotoxicity” value was 0.335% [at 30.3 µM]. Consider `CCC1(C)NC(=O)NC1=O` (stereo not given), for which the “activity change, negative = cytotoxicity” value is 3.84%. On the same count and under the same terms, next, `Cc1ccc(Cl)c(OCC(O)CNC(C)(C)C)c1` (stereo not given): -0.98% [at 30.3 µM]; `COC(=O)C1=C(C)NC(C)=C(C(=O)OC(C)(C)CN(C)CCC(c2ccccc2)c2ccccc2)C1c1cccc([N+](=O)[O-])c1` (stereo not given): -0.0359% [at 30.3 µM]; `O=CNNC=O`: 0.0362%. Same read-out and setting: next, `COc1cc2c(N3CCN(C(=O)Nc4ccc(OC(C)C)cc4)CC3)ncnc2cc1OCCCN1CCCCC1`: 2.91% [at 30.3 µM]. With `O=C(O)CC(C(=O)O)S(=O)(=O)O` (stereo not given), the “activity change, negative = cytotoxicity” value is 14.7%. Turning to `COc1ccc(-c2cc(=O)c3c(O)cc(O[C@@H]4O[C@H](CO[C@@H]5O[C@@H](C)[C@H](O)[C@@H](O)[C@H]5O)[C@@H](O)[C@H](O)[C@H]4O)cc3o2)cc1O`, the “activity change, negative = cytotoxicity” value is 1.62% [at 30.3 µM].

Take `O=C(O)COCC(=O)O`: the “activity change, negative = cytotoxicity” value was 2.29%.

Regarding `O=C(O)C(O)[C@H](O)[C@@H](O)[C@H](O)[C@H](O)CO` (stereo not given in full), the “activity change, negative = cytotoxicity” value is -1.3%. The same measure, in the same setting: then `Cc1cc(NC(=O)C2=C(O)c3ccccc3S(=O)(=O)N2C)no1`, with -1.19% [at 30.3 µM]; and `O=C(Nc1ccccc1)Nc1ccccc1`, with -0.108%.

As to `Nc1nc(-c2ccccc2)c(Br)c(=O)[nH]1`, the “activity change, negative = cytotoxicity” value was 3.8% [at 30.3 µM].

Turning to `C=Cc1ccccc1C=C`, the “activity change, negative = cytotoxicity” value is 4.19% [at 172 µM].

As to `CC(CC1c2ccccc2CCc2ccccc21)CN(C)C` (stereo not given), the “activity change, negative = cytotoxicity” value was 0.932% [at 30.3 µM]. Consider `NS(=O)(=O)c1cc(C(=O)O)cc(N2CCCC2)c1Oc1ccccc1`, for which the “activity change, negative = cytotoxicity” value was 1.87% [at 30.3 µM]. Turning to `CCCC1CCCC(=O)O1` (stereo not given), the “activity change, negative = cytotoxicity” value was 0.155%. On to `CN1C[C@H](C(=O)N[C@]2(C)O[C@@]3(O)[C@@H]4CCCN4C(=O)[C@H](Cc4ccccc4)N3C2=O)C[C@@H]2c3cccc4[nH]cc(c34)C[C@H]21`, for which the “activity change, negative = cytotoxicity” value was -0.265% [at 30.3 µM]. For `Cc1c(Cl)cccc1Nc1ccccc1C(=O)O`, the “activity change, negative = cytotoxicity” value was -15.8% [at 30.3 µM]. As to `CCn1cc(C(=O)O)c(=O)c2cc(F)c(N3CCNCC3)cc21`, the “activity change, negative = cytotoxicity” value was -0.251% [at 30.3 µM]. The same measure, in the same setting: next, `O=C(O)CCC(=O)OC[C@@H](NC(=O)C(Cl)Cl)[C@H](O)c1ccc([N+](=O)[O-])cc1`: -4.62% [at 30.3 µM]; `O=[N+]([O-])c1cccc(S(=O)(=O)NCCNS(=O)(=O)c2cccc([N+](=O)[O-])c2)c1`: -11.6% [at 30.3 µM]. In the case of `c1ccc(CN(CC2=NCCN2)c2ccccc2)cc1`, the “activity change, negative = cytotoxicity” value is 5.86% [at 30.3 µM]. Turning to `CC(C)(C)C(=O)C(=O)O`, the “activity change, negative = cytotoxicity” value was -3.51%. As to `CC(C)CCCCCCOC(=O)c1ccc(C(=O)OCCCCCCC(C)C)c(C(=O)OCCCCCCC(C)C)c1`, the “activity change, negative = cytotoxicity” value is 0.735%. For `Cc1ccc2c(c1[N+](=O)[O-])C(=O)c1ccccc1C2=O`, the “activity change, negative = cytotoxicity” value was 4.88% [at 30.3 µM].

In the case of `CCN(CC)CCNC(=O)c1cc(S(C)(=O)=O)ccc1OC`, the “activity change, negative = cytotoxicity” value was -2.65% [at 30.3 µM]. Take `O=CC(=O)c1ccccc1`: the “activity change, negative = cytotoxicity” value is -2.58%. Take `CNC(=O)c1cnn(-c2nc(N)c3ncn([C@@H]4O[C@H](CO)[C@@H](O)[C@H]4O)c3n2)c1`: the “activity change, negative = cytotoxicity” value is -9.11% [at 30.3 µM]. Take `O=C(O)c1ccncc1`: the “activity change, negative = cytotoxicity” value was -7.57%.
